Results as given in PubChem BioAssay AID1421 (Emory University Molecular Libraries Screening Center, 2008).
The campaign covered roughly 1,300 compounds. About 140 (11%) were called active. A selection follows. Potency and affinity values are given separately. A number with no mark means an inactive call. How the calls were made is not given here.

The compounds below were run against Prostaglandin E2 receptor EP2 subtype (Homo sapiens) (UniProt P43116) (assay: compounds shifting PGE2 potency at EP2 – cell-based, human EP2, PGE2 EC50 shift, dose response (AID 1421)). Conditions: EP2-expressing cells, PGE2 EC50 shift by compound; at 20 µM.
Sequence of Prostaglandin E2 receptor EP2 subtype (Homo sapiens) (P43116 whole entry, looked up): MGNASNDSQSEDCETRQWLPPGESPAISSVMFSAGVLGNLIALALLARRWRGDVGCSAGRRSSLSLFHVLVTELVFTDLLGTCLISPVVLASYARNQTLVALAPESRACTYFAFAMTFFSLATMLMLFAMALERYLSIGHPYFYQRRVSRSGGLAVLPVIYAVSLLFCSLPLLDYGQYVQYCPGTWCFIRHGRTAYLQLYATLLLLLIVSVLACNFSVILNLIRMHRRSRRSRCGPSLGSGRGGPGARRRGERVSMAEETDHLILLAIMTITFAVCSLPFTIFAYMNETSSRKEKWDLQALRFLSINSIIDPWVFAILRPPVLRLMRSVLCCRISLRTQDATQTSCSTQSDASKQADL

Structure (SMILES) | PGE2 EC50 with compound
CCC1C/C(=C/c2ccco2)C(=O)/C(=C/c2ccco2)C1 (stereo not given) | 0.69 nM
Cc1cc(C)c(S(=O)(=O)c2ccccc2)c(OC(=O)c2c(Cl)cc(Cl)cc2Cl)n1 | 0.38 nM
c1ccc(CCc2cccnc2)nc1 | 0.8 nM
Cc1noc(C)c1CSc1ncnc2sc3c(c12)CCC(C)C3 (stereo not given) | 0.4 nM
Cc1noc(C)c1CSc1ncnc2sc3c(c12)CCCCC3 | 0.42 nM
CC(=O)O[C@H]1C[C@@H](OC(C)=O)C(C)(C)C2C[C@@H](OC(C)=O)[C@]3(C)C([C@H](OC(C)=O)C[C@@]4(C)[C@H](c5ccoc5)OC(=O)[C@H]5O[C@]543)[C@]21C (stereo not given in full) | 0.32 nM
Cc1ccc(C)n1-n1cnc2scc(-c3cccs3)c2c1=O | 0.29 nM
COC(=O)c1sccc1NC(=O)c1cc2c(s1)CCCC2 | 0.5 nM
COc1ccc(Cc2n[nH]c(=S)n2Cc2ccccc2)cc1Cl | 0.57 nM
CCOC(=O)c1c(NC(=O)Cc2cccs2)sc(C)c1C | 0.53 nM
COC(=O)c1c(NC(=O)Cc2cccs2)sc2c1CCCC2 | 0.49 nM
CCOC(=O)c1c(NC(=O)CN2CCN(C(=O)c3ccco3)CC2)sc2c1CCCC2 | 0.59 nM
CCOC(=O)Nc1sc2c(c1C(=O)OCC)CCC2 | 0.57 nM
CCOC(=O)c1c(NC(=O)c2ccc(Br)o2)sc(C)c1CC | 0.27 nM
CCOC(=O)c1c(/N=C/C2C(=O)CCCC2=O)sc2c1CCCC2 | 0.36 nM
COC(=O)c1c(NC(=O)c2ccc(Br)s2)sc2c1CCC2 | 0.42 nM
CCOC(=O)c1c(NC(=O)c2cccs2)sc2c1CCN(C(=O)OCC)C2 | 0.43 nM
Cc1cccc(/N=C/c2c(O)ccc3oc4c(c23)CCCC4)n1 | 1.21 nM
C=CCSc1nc2ccsc2c(=O)n1-c1ccccc1 | 0.37 nM
Oc1ccc(/C=N/N2CCN(C3c4ccccc4-c4ccccc43)CC2)c(O)c1 | 0.25 nM
COc1cc(NC(=S)NC(=O)c2cc(C)cc(C)c2)ccc1NC(=O)c1cccs1 | 0.3 nM
O=S(=O)(c1cccs1)N1CN(Cc2cccs2)c2nc3ccccc3nc21 | 0.45 nM
CCOC(=O)c1c(NC(=O)CN(CC)CC)sc2c1CCN(C(=O)OCC)C2 | 0.29 nM
CCOC(=O)c1c(N)nn(C(=O)C(C)(C)C)c1-c1ccccc1 | 0.11 nM
Cc1cc(NC(=O)c2cc(-c3ccncc3)nc3c(C)cccc23)no1 | 0.92 nM
